Source: the supplement of paper PMC6555819

Tests used:
Test in all cases: PBM binding z-score (relative to random genomic background probes); higher = stronger binding; sequences stand for … in GC…GCGATTGACAGCGTAGAATGAAGG
[1] = tested on: FXR:RXRa (NR concentration 270 nM, RXRa partner concentration 90 nM)
Outline: (§1)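 Custom Agilent 4×180K protein-binding microarrays carried double-stranded probes, each with a 34-nt variable region. These regions held direct-repeat seeds, single-nucleotide variants, half-site ablations and random human genomic background sequences. Ligand-free nuclear receptor dimers were incubated on the arrays for 1 h, antibodies against each partner (one per run) detected binding, and scanned fluorescence was regression-normalized. Binding z-scores take the random background probes as reference.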

[2] = tested on: LXRa:RXRa (NR concentration 270 nM, RXRa partner concentration 90 nM)
Outline: as §1

[3] = tested on: LXRa homodimer (NR concentration 270 nM)
Outline: as §1

[4] = tested on: LXRb:RXRa (NR concentration 270 nM, RXRa partner concentration 90 nM)
Outline: as §1

[5] = tested on: LXRb homodimer (NR concentration 270 nM)
Outline: as §1

[6] = tested on: PPARa:RXRa (NR concentration 270 nM, RXRa partner concentration 90 nM)
Outline: as §1

[7] = tested on: PPARg:RXRa (NR concentration 180 nM, RXRa partner concentration 90 nM)
Outline: as §1

[8] = tested on: PPARg:RXRa 270nM:90nM, anti-RXR (NR concentration 270 nM, RXRa partner concentration 90 nM)
Outline: as §1

[9] = tested on: PPARg:RXRa 30nM:10nM, anti-RXR (NR concentration 30 nM, RXRa partner concentration 10 nM)
Outline: as §1

[10] = tested on: PPARg:RXRa 90nM:30nM, anti-RXR (NR concentration 90 nM, RXRa partner concentration 30 nM)
Outline: as §1

Sequence | PBM binding z-score [1] | PBM binding z-score [2] | PBM binding z-score [3] | PBM binding z-score [4] | PBM binding z-score [5] | PBM binding z-score [6] | PBM binding z-score [7] | PBM binding z-score [8] | PBM binding z-score [9] | PBM binding z-score [10]
AATACAGGGTCACTACGCCAGAGTAGGTACGAAT | 6.43 | 4.99 | 1.13 | 4.16 | 1.17 | 5.41 | 6.19 | 5.01 | 2.58 | 3.89
TCTAGTTGGGCACGGAGGTCACACACGACGGGTA | 2.68 | 2.91 | 1.6 | 2.66 | 0.446 | 3.52 | 2.82 | 3.41 | 2.73 | 2.96
CCGACTGGGGCAGAAAGGTTTCCATACCATCCGG | -0.743 | -0.804 | -0.629 | -1.01 | -1.31 | -0.642 | 0.629 | 0.229 | -0.72 | -0.258
ATATGTTGGTTATCGGGTCATTCAGTTTGCGCAT | 2.39 | 2.42 | 1.49 | 2.76 | 1.77 | 2.86 | 1.7 | 2.19 | 0.577 | 1.65
CCTCGCAGGCCAATCTGGGTCACTCAAGGCTTGA | 0.68 | 1.48 | -0.253 | 0.914 | -0.638 | 3 | 1.74 | 2.28 | -0.176 | 1.3
GCTAGCAGGCCATTTGGGTCACTAAATGACGGGC | 0.069 | -0.203 | -0.746 | -0.105 | -1.17 | 1.44 | 0.795 | 0.692 | -0.344 | 0.257
ACTAGCAGGCCAAGGGTCACTCTAGATTAGTCCG | 1.88 | 3.2 | 0.239 | 2.54 | -0.423 | 4.44 | 7.53 | 7.29 | 6.21 | 7.97
TTACCAAGATGAGCTGAGGTCGTTGATCCAACTC | 0.71 | 0.408 | 0.0791 | 0.458 | -0.782 | 0.853 | 0.0458 | 0.511 | 0.543 | 0.66
TCTGCTAGGTCAACGATTGTCAGCTAATCTGCTA | 2.81 | 1.94 | -0.0951 | 1.4 | -0.279 | 2.93 | 2.43 | 2.93 | 1.9 | 2.36
GCTAGTTGGTGAGTAAAAGGTCACACACCGGTCG | 3.1 | 3.92 | 3.81 | 3.79 | -0.0196 | 4.55 | 3.87 | 5.23 | 3.09 | 4.99
ATCTCTAGGTAACAAGTTTAGTGAAAGAGAGGAC | 0.428 | 0.215 | 0.326 | 0.212 | 0.657 | 0.577 | 0.844 | 1.35 | 0.486 | 1.37
CTCGTAAGGTCGTGCTCAGGTGAGTATACCAAAC | 3.16 | 2.44 | -0.206 | 1.97 | 0.357 | 3.48 | 0.721 | 1.85 | 0.398 | 1.07
